Screens as filed in PubChem.
Sampled rows, rich in hits. Any-hit rate of the full collection: about 3.3%.
Smad3 inh: Smad3/FoxH1 peptide binding inhibitors, primary screen, biochemical, TR-FRET | hit rate 0.29% among 88,000 | TR-FRET Smad3/Dy647-FoxH1 peptide binding, europium anti-His | inhibition, % at 25 µM;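 active means compounds that reduce the energy-transfer binding signal between the protein and its labelled peptide by more than half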;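 further: 0% = Smad3 plus labelled peptide maximal FRET and 100% = peptide-only background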
Target sequence (P84022 whole entry, looked up): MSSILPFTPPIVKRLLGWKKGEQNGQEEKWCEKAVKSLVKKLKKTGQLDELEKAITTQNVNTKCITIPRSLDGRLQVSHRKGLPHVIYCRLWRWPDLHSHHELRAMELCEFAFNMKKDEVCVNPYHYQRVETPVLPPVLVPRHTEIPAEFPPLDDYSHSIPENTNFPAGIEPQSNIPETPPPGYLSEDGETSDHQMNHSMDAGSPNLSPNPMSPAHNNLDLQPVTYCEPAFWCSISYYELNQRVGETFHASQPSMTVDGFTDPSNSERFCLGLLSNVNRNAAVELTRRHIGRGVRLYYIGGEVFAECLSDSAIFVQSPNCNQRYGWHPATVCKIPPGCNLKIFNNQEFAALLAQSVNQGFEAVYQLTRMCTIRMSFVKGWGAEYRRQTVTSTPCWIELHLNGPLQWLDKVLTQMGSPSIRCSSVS
ERb coact inh: inhibitors of ERβ-SRC1 coactivator interaction, primary screen, biochemical, TR-FRET, ERβ LBD, SRC-1 peptide. TR-FRET ER-beta LBD / SRC1-Cy5 peptide binding; receptor agonist-loaded with 1 µM estradiol. inhibition, % at 25.6 µM. hit rate 1.3% among 86,000. AID 633, 2007;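 active means compounds whose percent inhibition of the receptor-coactivator binding signal exceeds about 50% in the single-dose screen, limit read from the data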;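 further: 0% = receptor plus peptide wells without compound and 100% = peptide-only wells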
FAK inh: FAK kinase inhibitors, primary screen, biochemical | Focal adhesion kinase 1 (Homo sapiens), Q05397 | biochemical FAK kinase activity assay | inhibition, %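 (tested at 7 µM)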 | hit rate 0.84% among 97,000 | AID 727, 2007; in the data active means inhibition above about 19%;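 further: 0% = DMSO and 100% = reference compound high control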
ERa SRC1 pot: enhancers of ERα–SRC-1 coactivator binding, primary screen, biochemical, TR-FRET, ERα LBD, low estradiol; Estrogen receptor (Homo sapiens), P03372; TR-FRET ERalpha-LBD/SRC-Cy5 coactivator binding, 2 h; 100 = basal binding, no effect; coactivator binding (% of control), % at 25.6 µM; hit rate 1.3% among 86,000; in the data active means activity above about 200%;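 further: binding measured in presence of low estradiol as agonist stimulus; 0% = peptide alone without receptor and 100% = receptor with peptide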
ERa SRC1 inh: ERα–SRC-1 coactivator interaction inhibitors, primary screen, biochemical, TR-FRET, ERα LBD, estradiol-bound; TR-FRET ER-alpha LBD / SRC-1 peptide; inhibition, % at 25.6 µM; hit rate 1.7% among 86,000; AID 629, 2007; in the data active means inhibition above about 50%;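 further: 0% = receptor plus peptide control and 100% = peptide only without receptor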
Candida biofilm: clotrimazole potentiators killing Candida biofilms, primary screen, with clotrimazole, Alamar Blue | C. albicans biofilm + clotrimazole | inhibition, % at 6 µM | hit rate 0.14% among 85,000;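 active means inhibition above 20%; inactive means inhibition below 20%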;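 further: preformed 24 hr biofilms exposed to compound for 48 hr; 0% = biofilm without compound and 100% = blank killed by clotrimazole plus chlorhexidine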
An asterisk follows results filed as active; i = inactive; . = no result given; [ ] = another dose, or the depositor's remark.

SMILES	Smad3 inh	ERb coact inh	FAK inh	ERa SRC1 pot	ERa SRC1 inh	Candida biofilm
CCSc1ncnc2c1oc1ccccc12	11	-3	2	106	-3	8
COCCNC(=O)c1c(N)n(/N=C/c2cccs2)c2nc3ccccc3nc12	7	50	7	30	68*	5
CCCOc1ccc(C2C(=O)N(C3CCCCC3)CC(=O)N2C2CC2)cc1OC (centres undefined)	-18	1	-2	87	-7	2
CCOCCCNC(=O)C(C)NS(=O)(=O)c1ccc(C)cc1 (centres undefined)	11	7	1	107	0	13
CCOC(=O)N1CCN(C(=O)c2ccc(CN(c3ccccc3)S(C)(=O)=O)cc2)CC1	4	-9	-2	115	-1	8
Cc1ccc2cc(C#N)c(SCC(=O)NCc3ccco3)nc2c1	-24	35	12	237*	55*[fluorescence artefact?]	6
COC(=O)c1sc2cc(C(F)(F)F)cnc2c1-c1cccnc1	.	.	4	.	.	.
COc1cc2cc(C#N)c(SCC(=O)N3CCOCC3)nc2cc1OC	1	1	0	100	2	3
COc1ccc(C(C)=O)cc1CSCCC#N	-12	5	1	81	9	2
O=C1CC(C(=O)Nc2ccc(C(=O)N3CCOCC3)cc2)C2(CCCCC2)O1 (centres undefined)	1	-1	0	116	56*[fluorescence artefact?]	3
Nc1ncnc2nc(Sc3ccc(Cl)cc3)[nH]c12	2	-12	2	84	-18	7
CCOC(=O)C1=C(c2ccccc2)NC(=S)NC1C (centres undefined)	.	.	1	.	.	.
CCc1nc(SCC(=O)Nc2nccs2)c2oc3ccccc3c2n1	-7	42	.	138	56*[fluorescence artefact?]	1
COC(=O)c1ccc(CSc2nc3c(cnn3-c3ccc(F)cc3)c(=O)[nH]2)o1	3	21	-16	517*	-21	9
NC(=O)SC/C(=N\S(=O)(=O)c1ccccc1)Nc1ccccc1	-3	97*[fluorescence artefact?]	2	97	0	.
N=C1C(c2nc(-c3ccc(F)cc3)cs2)=C(O)CN1CCCN1CCOCC1	13	-1	2	92	-3	1
Cc1ccccc1NC(=O)c1cc(S(=O)(=O)N2CCOCC2)ccc1F	4	-7	.	84	-8	0
COc1ccc(-c2nc(N)c3ncn([C@H]4O[C@H](CO)[C@@H](O)[C@@H]4O)c3n2)cc1	6	.	.	.	.	.
COc1cc(OC)cc(-c2nc(-c3ccccc3OC)no2)c1	4	-5	0	488*[fluorescence artefact?]	-2	5
COc1ccc(-c2nc3c(c(=O)[nH]c(=O)n3Cc3ccccc3)n2C)cc1	17	41	-3	270*[fluorescence artefact?]	35	3
COC(=O)c1ccc(S(=O)(=O)N(Cc2cc3cc4c(cc3[nH]c2=O)OCO4)C2CCCCC2)cc1	-19	-4	.	306*	4	5
O=C(c1cc(-c2cccs2)nc2ccccc12)N1CCN(S(=O)(=O)c2ccccc2)CC1	-4	17	-1	201*[fluorescence artefact?]	1	-2
Cc1[nH]c2ccccc2c1C(=O)CN1CCCCC1CCO (centres undefined)	-4	-10	-4	127	-5	13
CCOc1ccccc1C1C(C#N)=C(N)Nc2onc(-c3ccccc3)c21 (centres undefined)	-2	1	-1	378*	-4	4
C/C(N)=C(/C#N)C(=O)CSc1nnc(-c2ccc3c(c2)OCO3)o1	.	.	2	.	.	.
SMILES	Smad3 inh	ERb coact inh	FAK inh	ERa SRC1 pot	ERa SRC1 inh	Candida biofilm
Cc1sc2nc3c(C(=O)N4CCN(c5ccccn5)CC4)cccn3c(=O)c2c1C	.	.	-3	.	.	.
Cc1nc(SCC(=O)Nc2ccc3c(c2)OCCO3)c2oc3ccccc3c2n1	9	40	-9	732*[fluorescence artefact?]	79*[fluorescence artefact?]	4
CCOC(=O)c1ccc(NC(=O)CSc2nnc(-c3cccs3)n2CC)cc1	i	-44	-7	384*[fluorescence artefact?]	-92	4
C=CCSc1nc2c(N)ncnc2n1[C@H]1O[C@H](CO)[C@@H](O)[C@@H]1O	7	.	.	.	.	.
CCOC(=O)c1c(NC(=O)c2ccco2)n(C2CCCCC2)c2nc3ccccc3nc12	41	6	0	94	0	15
COC(=O)c1cc2sccc2n1CC(=O)Nc1cc(OC)cc(OC)c1	.	.	6	.	.	.
CC(=O)OC1CC(C)(C)N(OC(=O)c2ccc(N)cc2)C(C)(C)C1	10	20	4	54	61*	6
CCCCn1c(SCc2ccc(C(=O)OC)o2)nc2cc(S(N)(=O)=O)ccc21	8	10	-1	93	8	1
COc1ccccc1N1CCN(C(=O)c2ccc3nc(-c4ccco4)c(-c4ccco4)nc3c2)CC1	11	66*	13	57	68*[fluorescence artefact?]	10
Cc1ccc(-c2nc3ccccc3o2)cc1NC(=O)c1ccc2c(c1)OCO2	10	1	1	266*	31	4
COc1ccccc1N1CCN(C(=O)CSc2ncccc2-c2nc3ccccc3[nH]2)CC1	2	13	2	82	-2	6
CCCCc1ccc(-c2ccc(Br)cc2O)nc1	17	-5	1	98	-4	-1
CCCCc1ccc(-c2ccc(C)cc2O)nc1	5	37	-6	203*[fluorescence artefact?]	22	0
CCOC(=O)Cn1c2ccc(OC)cc2c2nc3ccccc3nc21	8	29	-3	279*	46	7
Clc1ccc(-c2nnc3sc(-c4ccc(Br)o4)nn23)cc1	-24	56*[fluorescence artefact?]	-5	144	56*[fluorescence artefact?]	8
Cc1ccc(S(=O)(=O)Cc2ccc(C(=O)O)o2)cc1	3	76*	5	25	69*	0
C=CCn1c(SCC(=O)Nc2ccc(C(=O)OC(C)C)cc2)nnc1-c1cccs1	-5	-18	.	825*[fluorescence artefact?]	-68	4
CCOC(=O)C1C(=O)NC(SCC(=O)OC)=C(C#N)C1c1ccccc1OCC (centres undefined)	1	2	2	99	10	8
Cc1cc(C(=O)CSc2nnc(-c3ccccc3)n2Cc2ccc3c(c2)OCO3)c(C)n1C	6	-1	3	133	-4	1
Cc1ccc2c(CC(=O)OCc3csc(C)n3)coc2c1	-5	5	-3	115	4	7
Cc1cc2cc(CNC(=O)Nc3cccc(Cl)c3)ccc2n1C	5	15	5	215*[fluorescence artefact?]	20	2
Cc1cc(C(=O)CSc2nnc(-c3ccc(OC(F)F)cc3)o2)c(C)n1Cc1cccs1	-3	44	6	150	55*[fluorescence artefact?]	-1
C/C(N[O-])=C(\C)[N+]([O-])=[Fe].CC(=N\[O-])/C(C)=N/[O-].[NH2-].c1c[nH+]c[n-]1	72*	.	.	.	.	.
O=C(c1n[nH]c2c1CCCC2)n1ccnc1	4	-5	.	113	2	6
CC1C(c2ccccc2)C(C#N)(C#N)C2(C#N)C(=O)NC1(N)C2C (centres undefined)	14	-7	-2	108	-5	10
Cc1ccc(CN2CCSc3ccc(C(=O)N4CCN(c5ncccn5)CC4)cc32)cc1	4	30	.	378*[fluorescence artefact?]	25	10
